High-throughput results deposited in PubChem by National Center for Advancing Translational Sciences (NCATS).
LmPK inhibitor: LmPK (Leishmania mexicana) enzyme inhibition; Potency, µM (doses to about 57.5 µM), for inactives: top-dose activity change, negative = inhibition, actives largely listed as inhibitors; purified LmPK, Kinase-Glo ATP luminescence, 1 h; 290,000 compounds, 0.37% hits; further: on the % scale 0 is the no-effect control and ±100 the full control effect
Target sequence (Q27686 whole entry, looked up): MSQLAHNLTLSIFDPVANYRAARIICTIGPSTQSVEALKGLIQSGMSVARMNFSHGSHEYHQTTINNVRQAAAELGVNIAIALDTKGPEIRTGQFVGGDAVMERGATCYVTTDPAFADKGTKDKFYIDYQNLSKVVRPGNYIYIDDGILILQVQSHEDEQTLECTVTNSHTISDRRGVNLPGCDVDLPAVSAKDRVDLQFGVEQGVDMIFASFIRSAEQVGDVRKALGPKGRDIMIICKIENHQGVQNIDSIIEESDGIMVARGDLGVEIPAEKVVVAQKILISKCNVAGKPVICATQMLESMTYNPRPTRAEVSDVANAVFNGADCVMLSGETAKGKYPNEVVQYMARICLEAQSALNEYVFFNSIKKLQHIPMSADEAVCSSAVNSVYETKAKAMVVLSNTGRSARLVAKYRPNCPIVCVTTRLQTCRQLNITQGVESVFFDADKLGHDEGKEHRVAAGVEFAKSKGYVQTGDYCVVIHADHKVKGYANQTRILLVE
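In 50 mM imidazole pH 7.2 with 7 mM MgCl2, LmPK (0.1 nM) turned over PEP (0.5 mM) and ADP (0.1 mM) for 1 h at room temperature. Luciferase read-out of ATP.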
SARS PLpro yeast: inhibitors of SARS-CoV papain-like protease in yeast; S. cerevisiae expressing SARS-CoV PLpro, growth rescue; Potency, µM (titrated, usually from 32.9 µM), for the others: top-dose activity, positive = growth rescue, most hits filed as activators; 330,000 compounds, 0.19% hits; AID 485353; calls by dose curve; further: 0% is about no effect; nearly all actives have a fitted effect of over 55% in size
Tb PYK inh: T. brucei pyruvate kinase inhibition. Q57TT1. TbPYK enzyme, Kinase-Glo Plus ATP luminescence, 45 min. Potency, µM (doses to about 76.8 µM), for the others: top-dose activity, negative = inhibition, hits mostly inhibitors. 410,000 compounds, 0.12% hits. AID 624173; further: on the % scale 0 is the no-effect control and ±100 the full control effect; nearly all actives have a fitted effect of over 50% in size
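Assay buffer: 50 mM TEA pH 7.2, 100 mM KCl, 10 mM MgCl2, 0.05% BSA, 0.01% Tween-20. Pyruvate kinase from T. brucei plus substrate met compound, then ADP (130 uM final). Luminescence was read post 45 min RT.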
NS1 function inh: blocks influenza NS1 protein function; Potency, µM (doses to about 46.1 µM), without a hit: at the highest dose activity, positive = more growth; 270,000 compounds, 0.4% hits; calls by dose curve; further: actives are rising curves; nearly all actives have a fitted effect of over 50% in size
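OD600 was taken as the measure of yeast growth restored by compound in an NS1-expressing S. cerevisiae strain. Cells had been washed out of glucose medium and diluted 1:100 into galactose -URA medium, pH 6.0.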
RE007 growth inh: less growth of the S. pombe RE007 Vpr strain | S. pombe RE007 Vpr strain, BacTiter-Glo ATP luminescence, 24 h | Potency, µM (highest dose often 92.2 µM), without a hit: at the top dose activity change, negative = less growth, most hits filed as inhibitors | 360,000 compounds, 0.21% hits | AID 651644; active means well fitted falling curve with a large enough effect; inconclusive means small, poorly fitted or top-dose-only effect; inactive means no such curve, though single readings can be large or run the other way; further: on the % scale 0 is the no-effect control and ±100 the full control effect; nearly all actives have a fitted effect of over 50% in size
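Fission yeast strain RE007, carrying one chromosomally integrated HIV-1 vpr copy, was seeded at OD 0.01 in PMG+AL medium with 23 nL pinned compound. After 24 h at 30 °C and 99% humidity, viability was read by BacTiter-Glo luminescence.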
Sm TGR block: S. mansoni TGR enzyme inhibition | Q962Y6 | purified TGR, DTNB reduction, TNB absorbance 405 nm | Potency, µM (top dose mostly 114 µM), inactives show at the highest dose activity change, negative = inhibition, actives largely listed as inhibitors | 360,000 compounds, 3% hits; further: on the % scale 0 is the no-effect control and ±100 the full control effect; nearly all actives have a fitted effect of over 60% in size
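First, TGR (20 nM dispensed) and NADPH were mixed with compound. Second, a 15 min room-temperature incubation followed. Third, further NADPH and then DTNB were added to start the reaction. Finally, TNB absorbance was monitored kinetically.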
Numbers without * were called inactive; ? = inconclusive; nt = no result shown. Hits are enriched below; roughly 3.3% of the tested compounds scored in any of these assays. Unless noted, the call rests on the fitted dose curve; in most records, active means well fitted curve in the direction sought with a large enough effect; inconclusive means small, poorly fitted or top-dose-only effect, or another doubt; inactive means no such curve, though single readings can be large; an effect the other way counts as inactive or inconclusive. Potency means the concentration at half of the fitted maximal effect.

SMILES	LmPK inhibitor	SARS PLpro yeast	Tb PYK inh	NS1 function inh	RE007 growth inh	Sm TGR block
Cc1coc2c1C(=O)C(=O)c1c-2ccc2c1CCCC2(C)C	0.9%	-4.0%	1.6%	-20.9%	-8.6%	10µM*
CCCc1cc(-c2n[nH]c(=S)n2CC(C)C)cs1	?	-0.7%	?	-40.2%	23.0%	9.0%
COC(=O)c1c(NC(=O)CS(=O)(=O)c2ccc(C)cc2)sc2c1CCCCC2	nt	nt	1.8%	nt	nt	-18.8%
COc1ccc(CCNC(=O)Cn2ncc3c(C)n(Cc4ccccc4F)c(C)c3c2=O)cc1OC	nt	nt	-0.6%	nt	nt	-5.7%
CN(Cc1ccccc1)C(=O)c1ccc([N+](=O)[O-])o1	3.0%	-68.5%	5.0%	-30.1%	-14.9%	39.8µM*
CCOc1ccc(C2C(C(=O)Nc3ccccc3OC)=C(C)Nc3c(C(=O)Nc4cccc(C)c4)cnn32)cc1 (stereo unspecified)	nt	nt	-9.5%	nt	nt	11.0%
Cc1ccc(-n2c(=O)c3ccc(C(=O)NCc4ccccc4Cl)cc3n(Cc3cccc(F)c3)c2=O)cc1	nt	nt	-1.8%	nt	nt	?
CC(C)C(=O)Nc1nnc2n1CCS2	nt	nt	3.7%	nt	nt	-0.9%
Oc1ccc(N=Cc2ccc(-c3cccs3)s2)cc1	-1.2%	2.1%	-22.0%	-85.9%	-7.9%	22.4µM*
Cc1cc(O)c(C=O)c2c1C(=O)Oc1c(CO)c(O)c3c(c1O2)C(O)OC3=O (stereo unspecified)	-7.1%	8.4%	2.5%	12.9%	4.2%	14.1µM*
Oc1cc2c(cc1CN1CCc3ccccc3C1)OCO2	1.6%	5.8%	-8.4%	3.6%	3.3%	2.51µM*
O=C(O)CCc1ccc(S(=O)(=O)Nc2ccccc2C(=O)NCCc2ccccc2)cc1	1.4%	-6.2%	-4.3%	11.3%	-9.8%	-16.6%
CC(=O)c1ccc(S(=O)(=O)NCc2ccc(C(=O)NCC(c3ccccc3)N(C)C)cc2)cc1 (stereo unspecified)	-0.4%	-3.6%	-3.9%	6.7%	-20.2%	14.1µM*
CCN(CC)CCCNC(=O)c1ccc2c(c1)N(Cc1c(F)cccc1Cl)C(=O)c1ccccc1S2	nt	nt	6.5%	nt	nt	-2.6%
O=C(O)CCc1ccc(-c2cccs2)n1NC(=O)c1ccccc1Br	3.1%	-3.3%	-13.8%	9.1%	-3.7%	?
Cc1cccc(N(C)C(=O)Cc2c(C(=O)O)[nH]c3ccccc23)c1	nt	nt	-0.8%	nt	nt	-5.2%
CC1CCN(C(=O)CSc2nc3ccccc3nc2Cc2ccccc2)CC1	nt	nt	-0.7%	nt	nt	0.8%
COc1cc([N+](=O)[O-])cc(/C=N/NC(=O)c2ccc(NC(=O)c3ccc(C)cc3)cc2)c1O	2.9%	-0.5%	0.2%	5.8%	-13.4%	nt
O=C(Nc1c2c(nn1-c1cccc(Cl)c1)CS(=O)(=O)C2)c1ccco1	2.4%	6.4%	0.6%	7.8%	-4.8%	44.7µM*
COc1ccccc1N1CCN(Cc2cc(Br)c(O)c3ncccc23)CC1	9.1%	?	-2.1%	-93.8%	-9.8%	3.16µM*
COc1ccc(NC(=S)NCc2ccc(F)cc2)cc1	0.2%	-2.5%	0.0%	6.4%	-2.0%	?
CSC1=NC(C)(C)C=C(/C=C/c2ccc(Cl)cc2Cl)N1	-0.5%	0.8%	-5.5%	nt	-12.6%	20µM*
COc1ccc(-c2noc(CCCC(=O)NCc3ccco3)n2)cc1OC	4.1%	-5.0%	-0.2%	-8.9%	-10.2%	39.8µM*
Cc1ccc(C)n1-c1ccc(N(C)C)cc1	-11.0%	-3.4%	-9.2%	nt	-17.0%	31.6µM*
CCOc1ccc(CN2CCNC(=O)C2CC(=O)N(C)C2CCCCC2)cc1 (stereo unspecified)	5.6%	-2.9%	0.0%	0.0%	2.1%	?
COc1cccc(CNC(=O)CSc2ncc(S(=O)(=O)c3ccc(C)c(Cl)c3)c(=O)[nH]2)c1	nt	nt	-0.3%	nt	nt	2.2%
O=C(NCC(c1ccco1)N1CCc2ccccc2C1)c1cccc([N+](=O)[O-])c1 (stereo unspecified)	nt	2.4%	-1.0%	nt	-3.3%	39.8µM*
